This is a sample that favours compounds with a hit; in the whole collection about 11% have one here.
HPGD block – blocks human HPGD enzyme activity; P15428; purified HPGD, NADH fluorescence kinetic, PGE2 substrate; Potency, µM, for inactives: top-dose activity change, negative = inhibition, actives largely listed as inhibitors; 150,000 compounds, 4.3% hits; note: potency is the fitted concentration of half-maximal effect
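NADH formation kinetics: reaction with 30 uM PGE2 and 1 mM NAD+ (final), 20 nM enzyme, Tris-HCl pH 8 with Tween 20, after 15 min compound preincubation at room temperature. Fluorescence change, last versus first of five reads.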
NPSR antag – antagonists of human neuropeptide S receptor cAMP signaling; Potency, µM (top dose mostly 38.3 µM), for inactives: at the top dose activity change, negative = inhibition, hits mostly inhibitors; AID 1461; 220,000 compounds, 1% hits; CHO-NPSR cells, cAMP TR-FRET, antagonist mode; active = well fitted curve in the direction sought with a large enough effect; inconclusive = small, poorly fitted or top-dose-only effect, or another doubt; inactive = no such curve, though single readings can be large; an effect the other way counts as inactive or inconclusive; note: potency is the fitted concentration of half-maximal effect; nearly all actives have a fitted effect of over 50% in size
Target sequence (Q6W5P4 whole entry, looked up): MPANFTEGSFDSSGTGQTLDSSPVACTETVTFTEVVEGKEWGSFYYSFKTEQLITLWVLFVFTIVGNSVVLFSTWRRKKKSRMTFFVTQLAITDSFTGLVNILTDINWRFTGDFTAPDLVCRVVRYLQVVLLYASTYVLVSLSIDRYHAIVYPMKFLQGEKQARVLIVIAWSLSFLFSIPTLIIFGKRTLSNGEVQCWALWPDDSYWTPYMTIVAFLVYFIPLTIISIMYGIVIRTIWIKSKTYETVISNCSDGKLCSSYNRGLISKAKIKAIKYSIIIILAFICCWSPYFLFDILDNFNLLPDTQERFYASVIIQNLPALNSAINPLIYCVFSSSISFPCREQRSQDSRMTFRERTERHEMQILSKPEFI
IMPase Li inh – cell-permeable IMPase inhibitors with lithium potentiation. Potency, µM (doses to about 59.4 µM), for the others: at the highest dose activity, negative = IMPase inhibition, actives largely listed as inhibitors. CHO-M1 cells, IP1 TR-FRET (IP-One), carbachol + lithium. 210,000 compounds, 0.35% hits. AID 1457; active = well fitted curve in the direction sought with a large enough effect; inconclusive = small, poorly fitted or top-dose-only effect, or another doubt; inactive = no such curve, though single readings can be large; an effect the other way counts as inactive or inconclusive;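 note: IP1 builds up when IMPase is blocked and the TR-FRET signal falls; potency is the fitted concentration of half-maximal effect; plate controls were basal vehicle for no effect and high inhibitor control for full effect; nearly all actives have a fitted effect of over 50% in size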
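Lithium-sensitised IP1 accumulation assay; M1-expressing CHO cells treated 30 min at 37C with compound. Competitive antibody detection by time-resolved FRET followed a 10 min room-temperature lysis step.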
PNC assembly inh – perinucleolar compartment assembly inhibition | PC3M PTB-GFP, PNC prevalence imaging, 16 h; active compounds read low | 140,000 compounds, 3.1% hits | AID 2417 | activity change (PNC), negative = inhibition, % at 10 µM;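 active = readout at or below -70, meaning at least 70% loss of cells showing the perinucleolar compartment, a nuclear body marking cancer cells; inconclusive = readout between -30 and a set limit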;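 note: plate controls were DMSO wells for no effect and camptothecin positive control wells for full effect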
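Read-out is percentage of cells bearing a perinucleolar compartment, from automated 20x imaging of fixed, Hoechst-stained PC3M PTB-GFP cells. Cells were seeded 4 h, then exposed 16 h to compound (23 nl of library stock) in duplicate plates.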
IMPase inh – IMPase inhibition in cells; P97697; CHO-M1 cells, IP1 accumulation, HTRF TR-FRET ratio; inhibition (IP1 accumulation), % at 46.1 µM; 120,000 tested, under 10 active; AID 901; active = well fitted curve in the direction sought with a large enough effect in the signal ratio, not every such curve was filed as active; inconclusive = small, poorly fitted or top-dose-only effect, or a change in a side signal; inactive = no such curve, though single readings can be large or run the other way; the % refers to the signal ratio;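 note: cells stimulated with carbachol in lithium chloride buffer; plate controls were DMSO basal wells for no effect and reference inhibitor wells for full effect; higher means more IMPase inhibition seen as more IP1 and lower FRET ratio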
Target sequence (P97697 whole entry, looked up): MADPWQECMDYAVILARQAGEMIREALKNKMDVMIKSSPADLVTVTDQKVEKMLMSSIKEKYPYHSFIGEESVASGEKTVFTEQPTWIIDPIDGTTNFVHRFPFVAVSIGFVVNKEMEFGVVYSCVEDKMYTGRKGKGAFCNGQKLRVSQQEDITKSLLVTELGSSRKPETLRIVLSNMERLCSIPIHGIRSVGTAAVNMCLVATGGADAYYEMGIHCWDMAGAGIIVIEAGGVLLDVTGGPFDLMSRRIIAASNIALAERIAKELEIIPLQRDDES
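CHO-M1 cells (CHO stably expressing M1 receptor), compound up to 46 uM final, stimulated with carbachol (50 uM as added) in buffer with 50mM LiCl, pH 7.4, 30 min at 37C. Cytosolic IP1 read by TR-FRET; AC50 from Hill fits.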
ALDH1A1 block – inhibitors of human aldehyde dehydrogenase 1A1. Potency, µM (doses to about 75.3 µM), for inactives: at the highest dose activity, negative = inhibition, hits mostly inhibitors. 220,000 compounds, 7.3% hits. Purified ALDH1A1, NADH fluorescence, propionaldehyde substrate. AID 1030. P00352;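 note: potency is the fitted concentration of half-maximal effect; plate controls were no enzyme wells and a reference inhibitor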
Active calls of the source: *; ? = inconclusive; . = no result given; ! = not active in a repeat; [ ] = another dose, or the depositor's remark. Unless noted, calls come from the whole dose curve; as a rule, active = well fitted inhibition curve with a large enough effect (not every such curve was filed as active); inconclusive = small, poorly fitted or top-dose-only effect, or another doubt; inactive = no such curve, though single readings can be large or run the other way. Unless noted, % is set by controls: 0 for no effect and ±100 for the full control effect.

SMILES	HPGD block	NPSR antag	IMPase Li inh	PNC assembly inh	IMPase inh	ALDH1A1 block
CC[C@@H](CO)NC(=O)[C@@H]1C=C2c3cccc4c3c(cn4C)C[C@H]2N(C)C1	?	-54%	18%	?	.	3.2µM*
CC[C@@H](CO)NC(=O)[C@@H]1C=C2c3cccc4[nH]cc(c34)C[C@H]2N(C)C1	.	.	-4%	.	.	3.5µM*
Clc1ccc(C2NCCc3[nH]cnc32)cc1 (stereo unspecified)	-9%	20%	5%	6	-9	1%
O=C(Oc1c(Br)cc(Br)c2cccnc12)N1CCCCC1	.	?	13µM*	.	.	?
CCC1(C(=O)c2ccc(C)cc2)C2c3ccccc3OC(=O)C21C(=O)O (stereo unspecified)	.	-10%	.	.	.	.
[CH3][Hg][Cl]	?	.	3%	.	.	0.71µM*
CCCCC/C=C\C/C=C\C/C=C\C/C=C\CCCC(=O)NCC(=O)O	28µM*!	-7%[46.1 µM]	7%	.	2	5%
CCn1cc(C(=O)NCc2ccccc2)c2ccccc21	.	-12%	-11%	.	.	-4%
N=C(N)c1ccc(-c2ccc(-c3ccc(C(=N)N)cc3)o2)cc1	?	.	-4%	.	.	?
Cc1ccccc1-n1c(O)c(/C=N/Nc2nc3c(c(=O)n(C)c(=O)n3C)n2C)c(=O)[nH]c1=S	-19%	-1%	36%	25	.	13µM*
Cc1ccc(-n2c(O)c(/C=N/Nc3ccccc3)c(=O)[nH]c2=O)cc1C	.	17%	.	.	.	1%
CCN(CC)c1ccc(C=C2C(=O)NC(=S)NC2=O)cc1	.	?	.	.	.	0.11µM*
O=C(CNC(=O)c1ccc(Cl)cc1)OCC(=O)c1ccc2c(c1)OCCO2	-3%	0%[46.1 µM]	18%[38.3 µM]	-12	1	?
Cc1ccc(-n2c(C)cc(/C=C3/C(=O)NC(=O)N(C)C3=O)c2C)cc1	-2%	3%	7%	-85*	.	?
NS(=O)(=O)c1ccc(N=Cc2c(O)n(C3CCCCC3)c(=O)n(C3CCCCC3)c2=O)cc1	?	10µM*	11%[38.3 µM]	18	17	-10%
CC(C)CC1C(=O)N2CCCC2C2(O)O[C@@](NC(=O)C3C=C4c5cccc6[nH]c(Br)c(c56)CC4N(C)C3)(C(C)C)C(=O)N12 (stereo partly specified)	-16%	.	33%	.	.	-4%
O=[As](O)(O)c1ccc(Cc2ccc([As](=O)(O)O)cc2)cc1	3.5µM*	.	3%	.	.	2.2µM*
Cc1nc2ccccc2c(=O)n1-c1ccccc1[N+](=O)[O-]	.	10%	0%	.	.	-3%
Oc1ccc(Br)cc1CN1CCN(c2ccccc2)CC1	-22%	-12%[46.1 µM]	28%[38.3 µM]	5	-16	0%
O[N+]1=CC=CCC1=S.On1ccccc1=S.[Zn]	?	.	16%	.	.	2.8µM*
CN(C(=O)Oc1ccc(C(=O)c2ccc(Cl)cc2)cc1)c1ccccc1	-14%	-36%	8%	1	.	5%
COCCOC(=O)c1c(C)n(C)c2ccc(OC(=O)N3CCOCC3)cc12	-18%	5%[46.1 µM]	4%[38.3 µM]	20	2	?
Cc1ccc(/C=C2\C(=O)NC(=O)N(Cc3ccccc3Cl)C2=O)o1	.	-29%	10%	.	.	?
CCOP(=O)(OCC)C(NC(=O)c1cccc([N+](=O)[O-])c1)C(Cl)(Cl)Cl (stereo unspecified)	.	4%	.	.	.	.
CN1C(=O)C(=Cc2coc3ccccc3c2=O)C(=O)N(C)C1=O	.	49%	.	.	.	0.89µM*
SMILES	HPGD block	NPSR antag	IMPase Li inh	PNC assembly inh	IMPase inh	ALDH1A1 block
O=C(O)c1cccc2nc3ccccc3nc12	.	24%	-14%	.	.	?
CCOC(=O)COc1ccc2c(c1)c(C(C)=O)c(C)n2Cc1ccccc1	.	-10%	10%	.	.	2%
Cc1ccc(Cl)cc1N1CCN(CCN)CC1	9%	10%[46.1 µM]	22%[38.3 µM]	0	-18	28µM*
C[N+]1(C)C2CCC1CC(OC(=O)c1ccco1)C2 (stereo unspecified)	.	6%	.	.	.	.
O=C(/C=C/c1ccc2c(c1)OCO2)c1c(O)n(CCC2=CCCCC2)c(=O)[nH]c1=O	-19%	?	6%	44	4	32µM*
CCCCC/C=C\C/C=C\CCCCCCCCCC(=O)NCCO	-7%	.	15%	.	.	-3%
Cc1ccc(C(=O)C2CN3CCC2CC3)cc1 (stereo unspecified)	-10%	11%[46.1 µM]	41%[38.3 µM]	-27	10	28µM*
CCCCOC(=O)CCN1C(=O)/C(=C2\SC(=S)N(CCC(=O)OCCCC)C2=O)SC1=S	-10%	20%	8%	?	-7	14µM*
COc1ccc(/C=C/C2=CCN(C)CC2)cc1	.	-4%	26%	.	.	25µM*
CC(C)(O)C(=O)Nc1ccc([N+](=O)[O-])c(C(F)(F)F)c1	1%	.	-1%	.	.	-1%
COc1cc2[nH]c(=S)n(-c3ccccc3)c(=O)c2cc1OC	.	-11%	?	.	.	1.6µM*
O=S1(=O)CC2(N3CCOCC3)CCCCC21 (stereo unspecified)	-9%	-2%[46.1 µM]	1%	-14	9	17%
C=C(C)c1ccccc1 (tested in a mixture with another compound)	1%	.	0%	.	.	1%[13.5 µM]
CC(C)CNC(=O)c1c(N)n(Cc2ccc3c(c2)OCO3)c2nc3ccccc3nc12	?	3.2µM*	32%[38.3 µM]	17	-3	?
COc1ccc(-c2cc(C(F)(F)F)n3nc(C(=O)N4CCC5(CC4)OCCO5)cc3n2)cc1OC	13µM*	-20%[46.1 µM]	-20%[38.3 µM]	-2	-1	10µM*
CCCCC/C=C\C/C=C\C/C=C\C/C=C\CCCC(=O)NCCO	-11%	.	19%	.	.	10µM*!
CN1CCN(Cc2ccccc2Sc2ccccc2)CC1	-6%	22%	23%	-86*	.	6%
Cn1c(=O)c2c(nc(N/N=C/c3c(O)n(C4CCCCC4)c(=S)[nH]c3=O)n2C)n(C)c1=O	.	-25%	.	.	.	.
O=C1NC(=O)C(=Cc2ccc3c(c2)OCO3)C(=O)N1	.	-5%	13%	.	.	?
CCOC(=O)c1c(C)n(Cc2ccco2)c2ccc(OC)cc12	-7%	-27%[46.1 µM]	-20%[38.3 µM]	-2	-1	-8%

High-throughput results (PubChem BioAssay)
